The values that follow come from PubChem BioAssay AID1117361 (Southern Research Institute, 2015).

Structures are written as SMILES. Hit rate of the full screen: of about 3,600 compounds, about 900 (25%) were called active. The rule behind the calls is not given here. Not all results are given here. Entries that show only a call come without a potency. Potency and affinity values are given separately.

The target in the assay is Protein Tat (Human immunodeficiency virus type 1 group M subtype B (isolate HXB2)) (UniProt P04608). Briefly: HIV-1 Tat–TAR interaction blockers – biochemical, fluorescence polarization, FAM-labeled TAR RNA, counter-screen for Vif-APOBEC3G degradation inhibitor project, dose response (AID 1117361). The conditions noted are these: Tat-TAR RNA binding; series mostly up to 100 µM. (In general: In fluorescence polarisation assays a small probe gives low polarisation when free and higher when bound to something large.)
For `O=C(c1ccco1)N1CCN=C1SCc1ccccc1F`, the outcome was inactive.

Consider `Cc1ccccc1S(=O)(=O)Cc1ccc(C(=O)NCCCN2CCC(C)CC2)o1`, for which the outcome was inactive.

For the compound `O=C(CCCCl)Nc1nc(-c2ccc3c(c2)OCCO3)cs1`, the outcome was inactive.

For the compound `CN(C)C(=O)c1cc(Cl)ccc1Sc1cc(Cl)ccc1Cl`, the call was inactive.

With `COC(C[C@H]1O[C@@H]1[C@@H](O)COCc1ccccc1)OC`, the outcome was inactive.

Regarding `N#Cc1nc(Cc2cccc3ccccc23)oc1NCc1ccc(F)cc1`, the call was inactive.

For `Cc1nc(C(=O)N(C)C)nn1-c1cc(Cl)cc(Cl)c1`, the compound was classed as inactive.

On to `CCC(=O)Nc1nc2ccc(NC(C)=O)cc2s1`, for which the call was inactive.

On to `CC(C)c1ccccc1N1CC(C(=O)O)CC1=O` (stereo not given), for which the outcome was inactive.

Turning to `COc1ccc(/C(O)=C2/C(=O)C(=O)N(c3ccccn3)C2c2ccc(F)cc2)cc1` (stereo not given), the outcome was inactive.

Consider `COc1cc(C2C(C(=O)c3ccco3)=C(O)C(=O)N2c2cc(C)on2)cc(Br)c1O` (stereo not given), for which the call was inactive.

In the case of `O=C(C1CCCC1)N1CCCC(Nc2ccc(F)cc2)C1` (stereo not given), the result was inactive.

Turning to `COc1ccccc1N1CCN(C(=O)c2cc(-c3cccs3)on2)CC1`, the outcome was inactive.

Consider `O=C(c1cc(-c2cccs2)on1)N1CCCCC1`, for which the call was inactive.

As to `COc1cccc2sc(N(C)c3ccccc3)nc12`, the call was inactive.

With `CC1CCN(S(=O)(=O)c2cc(Br)cc(C(=O)NC3=NCCS3)c2)CC1`, the compound was classed as inactive.

As to `C=CCNC(=O)c1ccncc1`, the outcome was inactive.

As to `COc1cc(/C=N/NC(=O)c2ccc(NS(=O)(=O)c3cccs3)cc2)cc(OC)c1O`, the outcome was inactive.

With `CCn1cc(C(=O)N2CCOCC2)c(=O)c2cc(S(=O)(=O)N(C)C3CCCCC3)ccc21`, the call was inactive.

For `CSc1cccc(NC(=O)C(C)C)c1`, the compound was classed as inactive.

For the compound `CSc1cccc(NC(=O)CN(c2cc(C)ccc2C)S(C)(=O)=O)c1`, the call was inactive.

With `CCOC(=O)C1CCN(C(=O)c2ccc(Cl)c(S(=O)(=O)N3CCOCC3)c2)CC1`, the call was inactive.

As for `O=C(N/N=C/c1ccc(F)cc1)c1ccc(Br)cc1`, the compound was called inactive.

In the case of `CSCC[C@H](NC(=O)NCc1ccccc1F)C(=O)O`, the result was inactive.

Turning to `COc1ccc(NC(=O)c2cccnc2C(=O)O)c(OC)c1`, the call was inactive.

In the case of `O=C(O)c1ccccc1NS(=O)(=O)c1ccccc1C(F)(F)F`, the call was inactive.

Consider `Cc1cc(=O)[nH]c2c1c(C)nn2C1CCCC1`, for which the compound was called inactive.

Take `Cc1ccc2c(c1)c(=O)c1c3n2CCN(C(=O)CCl)C3CC1` (stereo not given): the outcome was inactive.

Consider `O=C(COC(=O)c1ccccc1OC(F)F)Nc1ccc2[nH]c(=O)[nH]c2c1`, for which the result was inactive.

As to `CCN(CC)C(=O)c1sc(NC(=O)c2ccc(Br)o2)c(C(=O)OC)c1C`, the call was inactive.

As to `C=CCNC(=O)c1ccccc1Cl`, the result was inactive.

On to `CCc1c(C(=O)NCc2ccccc2Cl)[nH]c(C)c1C(C)=O`, for which the compound was called inactive.

Consider `Nc1ccc(Sc2cc(Cl)nc(N)n2)cc1`, for which the outcome was inactive.

Turning to `O=C(CSc1nc(N2CCCCC2)nc(N2CCCCC2)n1)N1CCc2ccccc21`, the result was inactive.

For the compound `O=C(Cn1ccc([N+](=O)[O-])n1)N1CCCc2ccccc21`, the compound was classed as inactive.

Take `CCCCNC(=O)CN1C(=O)CSc2ccc(S(=O)(=O)N3CCOCC3)cc21`: the call was inactive.

For `CO/N=C/C(=N\Nc1ccc(OC)cc1)C(=O)c1ccc(OC)cc1`, the compound was classed as inactive.

As to `COc1ccc(C(=O)C2CCCN(C(=O)c3cnsn3)C2)c(C)c1` (stereo not given), the compound was called inactive.

For the compound `CC(=O)c1ccc(-c2nnc(CCC(=O)N(C)Cc3c(C)nc4ccccn34)o2)s1`, the result was inactive.

Take `CN(C(=O)CSc1ncnc2sccc12)C1CCCCC1`: the compound was called inactive.

On to `O=C(/C=C/c1ccccc1)NC(NC(=S)Nc1cc(Cl)ccc1Cl)C(Cl)(Cl)Cl` (stereo not given), for which the result was inactive.

Regarding `COC(=O)c1cccc(NC(=O)c2cccc(OC)c2)c1`, the compound was classed as inactive.

Consider `COC(=O)c1ccc(NC(=O)COc2cccc(-n3cnnn3)c2)cc1`, for which the outcome was inactive.

Consider `O=C(O)c1cccc(NCc2ccncc2)c1`, for which the compound was classed as inactive.

With `CC(=O)Nc1ccc2c(c1)Cc1cc(N3C(=O)C=CC3=O)ccc1-2`, the compound was classed as inactive.

`CCOc1ccc(C2=[N+]([O-])C(C)(C)N(O)C2(C)C)cc1`: the result was inactive.

For `CCCCn1nnc(NC(=O)c2ccc(-c3cccc(Cl)c3)o2)n1`, the compound was classed as inactive.

Turning to `CC1(C)CC(=O)c2cc(OCC(=O)NCc3cccnc3)ccc2O1`, the outcome was inactive.

Regarding `CCOC(=O)/C(=C\c1ccccc1)NC(=O)c1ccccc1`, the outcome was inactive.

In the case of `CCOC(=O)/C(=C/c1c2ccccc2cc2ccccc12)NC(=O)c1ccccc1`, the compound was classed as inactive.

In the case of `COc1ccc(S(=O)(=O)NCc2ccccn2)cc1`, the result was inactive.

Turning to `Cc1cccc(C)c1NS(=O)(=O)c1c(C)[nH]c(=O)[nH]c1=O`, the outcome was inactive.

Take `COc1ccc(CNc2ncnc(N)n2)cc1`: the call was inactive.

With `CC(C)CC(NC(=O)CCl)c1ccccc1` (stereo not given), the result was inactive.

On to `CCCC(=O)Nc1ccccc1NC(C)=O`, for which the result was inactive.

Turning to `CCOC(=O)c1ccc(NC(=O)CSc2nnc(Cc3cccs3)n2C)cc1`, the compound was called inactive.

With `CCN(CC)C(=O)CSCC(=O)Nc1ccccc1`, the outcome was inactive.

As to `O=C(c1c(F)cccc1F)N(Cc1ccccn1)C1CCCC1`, the call was inactive.

For `O=C(CCn1c(=O)c2ccccc2n(CC(=O)NCCC2=CCCCC2)c1=O)NCc1ccco1`, the compound was called inactive.

Regarding `O=C(NCCc1ccc(Cl)cc1)C1CCN(C(=O)c2sccc2-n2cccc2)CC1`, the result was inactive.

With `COc1cc(C(O)P(=O)(OCC(C)C)OCC(C)C)cc(OC)c1OC` (stereo not given), the outcome was inactive.

As to `Cc1ccc(CNC(=O)C2c3ccccc3C(=O)N3CCc4ccccc4C23)o1` (stereo not given), the compound was called inactive.

For `CN1CCN(C(=O)c2ccc(N(C)S(=O)(=O)c3cccs3)cc2)CC1`, the result was inactive.

As for `Cc1ccc(CSC2=Nc3sccc3C3=NC(=O)CN23)cc1`, the call was inactive.

As for `COCC(=O)NCCc1nc2ccccc2[nH]1`, the outcome was inactive.

As for `COCCn1c(N2CCN(c3ccc(OC)cc3)CC2)nc2c1c(=O)[nH]c(=O)n2C`, the result was inactive.

`CCn1c(=N)n(CC(=O)c2ccc(OC)cc2)c2ccccc21`: the compound was called inactive.

For the compound `CCCn1c(NC(=O)c2ccco2)nc2ccccc21`, the compound was classed as inactive.

For the compound `CC(=O)c1sc(NC(=O)C2CCN(C(=O)c3ccccc3C)CC2)nc1-c1ccccc1`, the compound was classed as inactive.

Regarding `COc1ccc2oc(C(F)(F)C(F)(F)F)cc(=O)c2c1`, the outcome was inactive.

Regarding `O=C(CN1CCC(NC(=O)c2cccc(F)c2)CC1)NCc1ccccc1F`, the result was inactive.

In the case of `CCN(CC)C(=O)CN1C(=O)C2(NC(=O)c3ccccc3N2)c2ccccc21` (stereo not given), the outcome was inactive.

As to `Cc1ccc(OC(=O)COc2ccccc2)c(-n2nc3ccccc3n2)c1`, the outcome was inactive.

For the compound `O=C(NCc1ccncc1)c1ccc(Cn2cc(C(F)(F)F)ccc2=O)cc1`, the compound was called inactive.

Regarding `CCc1ccc(NS(=O)(=O)c2cccs2)cc1`, the compound was classed as inactive.

In the case of `CC(OC(=O)c1cccs1)C(=O)NCc1ccco1` (stereo not given), the call was inactive.

Turning to `COc1cccc(-c2nnc(SCC(=O)OC(C)C)n2N)c1`, the compound was classed as inactive.

For `O=C(c1ccco1)N(Cc1ccc([N+](=O)[O-])cc1)c1ccc(Cl)cc1`, the compound was classed as inactive.

Regarding `O=C(c1ccco1)N(Cc1ccco1)c1ccc(O)cc1`, the compound was classed as inactive.

For `O=C(Cn1ncc(Cl)c(Cl)c1=O)c1ccc2c(c1)OCCO2`, the compound was classed as inactive.

In the case of `CCCCCCC(=O)N(O)C1CC(=O)N(c2ccc(Br)cc2)C1=O` (stereo not given), the compound was classed as inactive.

As to `Nc1nc(SCC(=O)OCc2ccccc2)[nH]c(=O)c1NC(=O)c1ccco1`, the result was inactive.

Regarding `O=C1CC(Nc2ccc(N3CCOCC3)cc2)C(=O)N1CCc1ccccc1` (stereo not given), the outcome was inactive.

Consider `COc1ccc(Nc2ncc(F)c(N3CCOCC3)n2)cc1`, for which the compound was called inactive.

On to `COc1ccc(CCN2C(=O)c3cccnc3C2=O)cc1OC`, for which the call was inactive.

In the case of `NS(=O)(=O)c1ccc(CCNC2CC(=O)N(Cc3ccccc3)C2=O)cc1` (stereo not given), the call was inactive.

`CCNC(=O)CC1C(=O)N(c2ccc(C)cc2)C(=O)N1CCc1ccc(OC)c(OC)c1` (stereo not given): the result was inactive.

Take `O=S(=O)(N1CCCCC1)N1CCN(c2ccccc2F)CC1`: the compound was called inactive.

With `COc1cc(N2C(=O)C=CC2=O)ccc1N1C(=O)C=CC1=O`, the outcome was inactive.

In the case of `CN1CCN(/C=C(\C#N)S(=O)(=O)c2ccc(Cl)cc2)CC1`, the call was inactive.

Consider `S=C(NCc1ccccn1)Nc1ccc(Cl)c(Cl)c1`, for which the call was inactive.

With `O=C(NCc1ccc(F)cc1)C1CCC(CNc2c(N3CCCCC3)c(=O)c2=O)CC1` (stereo not given), the outcome was inactive.

As for `Cc1cc(C)cc(N(CC(=O)NCc2cccnc2)S(C)(=O)=O)c1`, the result was inactive.

For the compound `CCSc1nnc(NC(=O)c2cccc3ccccc23)s1`, the compound was called inactive.

For `Cc1ccc(C(C)C)c(OCCN(C)C)c1`, the compound was called inactive.

Turning to `Cc1cc(C)cc(CC2CC(=O)N(c3ccc4c(c3)OCCO4)C2=O)c1` (stereo not given), the outcome was inactive.

For `COc1ccc(C2OC(=O)CC2C(=O)N2CCN(c3cc(Cl)ccc3C)CC2)cc1OC` (stereo not given), the call was inactive.

With `CCOC(=O)C(C#N)(Cc1ccc2ccccc2n1)Cc1ccc2ccccc2n1`, the call was inactive.

For `Cc1ccccc1NS(=O)(=O)c1ccc2[nH]cc(C(=O)N(C)Cc3ccco3)c(=O)c2c1`, the compound was called inactive.

`CC1CCCCN1CCCNC(=O)C1CCN(c2nc3ccccc3o2)CC1` (stereo not given): the compound was classed as inactive.

For the compound `COc1ccccc1N1C(=O)CC(Sc2nccc(C)n2)C1=O` (stereo not given), the compound was called inactive.

As to `O=C(Nc1ccc(COc2ccccc2)cc1)Oc1ccccc1N1CCOCC1`, the outcome was inactive.

Take `COc1ccccc1CNCC(=O)Nc1ccc(N2CCOCC2)cc1`: the outcome was inactive.

As for `O=C1CC(NCc2ccco2)C(=O)N1CCc1ccccc1` (stereo not given), the compound was classed as inactive.

For `CCN(CC)c1ccc(NC(=O)c2ccco2)cc1`, the outcome was inactive.

For the compound `CCOc1ccc(Cl)cc1S(=O)(=O)N1CCN(c2ccc(F)cc2)CC1`, the compound was called inactive.

As to `O=C(CSc1ccc(Cl)cc1)c1ccco1`, the call was inactive.

For the compound `O=[N+]([O-])c1ccc(-c2c[nH]c(=S)[nH]2)cc1`, the outcome was inactive.

For the compound `CC1(C)OC(=O)C(=CNC(Cc2c[nH]c3ccccc23)C(=O)O)C(=O)O1` (stereo not given), the outcome was inactive.

Regarding `CC(C)(C)c1ccc(OCC(=O)NCCN2CCCC2)cc1`, the compound was called inactive.

As for `Cc1ccc(S(=O)(=O)N2CCOCC2)cc1C(=O)Nc1nc2ccccc2[nH]1`, the compound was called inactive.

On to `CC(NC(=O)c1ccco1)C1CCCO1` (stereo not given), for which the result was inactive.

Take `CC1(C)Cc2c(cnn2-c2ccccc2)C(NC(=O)CCCN2CCCCC2=O)C1` (stereo not given): the result was inactive.

For the compound `O=S(=O)(NCc1cn2ccsc2n1)c1cccs1`, the result was inactive.

Turning to `Nc1cccc2c1C(=O)N(C(=O)/C=C/c1cccc(Br)c1)C2=O`, the call was inactive.
